Source: PubChem BioAssay
An excerpt weighted towards active compounds, which were near 11% of everything screened.
Autophagy HCS – autophagy modulation, high-content screen. actives 0.98% (n = 190,000). AID 463193. calls only at 10 µM (by protocol). MEF GFP-LC3 puncta imaging; test concentration mostly 10 µM;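 active = percentage of spot-positive cells more than 3 SD above its plate mean, without a fluorescence outlier flag or 80% toxicity; inconclusive = no clear call, values can overlap the other calls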;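 also: spot-positive cell cutoff set from DMSO-treated cells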
WT yeast gro inh – growth inhibition of WT yeast, mitochondrial fusion screen; inhibition, % at 10 µM; actives 2.1% (n = 190,000); mitochondrial fusion phenotypic screen, WT strain; in the data active = inhibition above about 58%; tested in S. cerevisiae
Ins promoter up – MIN6 insulin promoter up-regulation. z-score at 5 µM. MIN6 insulin promoter-GFP reporter, high-content imaging; active compounds read high. actives 0.3% (n = 190,000);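 active = z-score above 3 at 5 µM with at least 500 cells counted in the well; inconclusive = wells under 500 cells, flagged as cytotoxic or low count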
L major viab – inhibitors of Leishmania major promastigote growth | Leishmania major promastigotes, resazurin fluorescence viability | inhibition, % at 10 µM | actives 9% (n = 200,000); in the data active = inhibition above about 50%;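 also: promastigotes grown with compound for 44 hours at 28 °C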
Insulin prom inh – TRM-6 insulin promoter activity inhibition; TRM-6 cells (human fetal islet line), insulin promoter-eGFP reporter, imaging; reporter expression induced with tamoxifen; actives 0.9% (n = 130,000); inhibition, % at 2 µM;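 active = inhibition above the mean plus 3 SD, with well images judged a real hit on visual review, cut at about 60% in these data, passing the limit was not always enough; inconclusive = inhibition over the cutoff but images rejected on review; inactive = inhibition not above the cutoff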
The depositor's hits bear a star; ! = not confirmed by another sample.

`CC(/C=C/c1ccccc1)=N/NC(=O)c1cc([N+](=O)[O-])cc([N+](=O)[O-])c1` gave Autophagy HCS inactive, WT yeast gro inh -15, Ins promoter up 0.58, L major viab 83* and Insulin prom inh 28.
Screening COc1ccc(OCC(=O)N2N=C(C)CC2(O)C(F)(F)F)cc1 (centres undefined) returned Autophagy HCS inactive, WT yeast gro inh -5, Ins promoter up -0.12 and L major viab -4.
Screening O=C(CSc1ccccc1C(=O)O)NC12CC3CC(CC(C3)C1)C2 returned Ins promoter up -1.5.
`c1ccc(-c2nc(NCc3ccco3)c3ccccc3n2)nc1` gave Autophagy HCS inactive, WT yeast gro inh 37, Ins promoter up -0.72 and L major viab 100*.
`CC1CCCN(S(=O)(=O)c2ccc(NC(=O)CCN3C(=O)c4ccccc4C3=O)cc2)C1` (centres undefined) gave Autophagy HCS inactive, WT yeast gro inh -3, Ins promoter up 0.41, L major viab -4 and Insulin prom inh -26.
COc1ccc(CCNC(=O)C2CCCN2C(=O)Nc2cccc(C(C)=O)c2)cc1OC (centres undefined) was read as Autophagy HCS inactive, WT yeast gro inh 3, Ins promoter up 0.46 and L major viab 0.
COC(=O)Nc1ccc(S(=O)(=O)N2CCCc3ccccc32)cc1 was read as Autophagy HCS active, WT yeast gro inh -1, Ins promoter up 0.56 and L major viab 42.
For Cn1cc(/C=C(\C#N)C(=O)Nc2cccc([N+](=O)[O-])c2)c2ccccc21 the results were Autophagy HCS active, WT yeast gro inh 2, L major viab 0 and Insulin prom inh -135.
`CCOC(=O)c1cnc(-n2nc(C)cc2C)nc1N1CC(C)OC(C)C1` (centres undefined) gave Autophagy HCS inactive, L major viab 67* and Insulin prom inh -19.
For CC(C)OC(=O)CSc1nnc(-c2ccccn2)n1N the results were Ins promoter up -0.03.
Screening O=C(NCc1ccccc1Cl)C(=O)NCC(c1ccco1)N1CCOCC1 (centres undefined) returned Autophagy HCS inactive, WT yeast gro inh 3, Ins promoter up -0.11, L major viab -2 and Insulin prom inh 78*.
Screening Cc1ccc(C(=O)Nc2cccc(C(=O)O)c2)cc1S(=O)(=O)N1CCOCC1 returned Autophagy HCS inactive, WT yeast gro inh -15, Ins promoter up 0.06, L major viab 0 and Insulin prom inh 0.
For Oc1ccccc1C1CC(c2cccs2)=NC(c2ccc(Cl)cc2)N1 (centres undefined) the results were Autophagy HCS inactive, WT yeast gro inh 73*, Ins promoter up -0.23, L major viab 49 and Insulin prom inh 50.
Screening CCc1ccc(N=CC23c4ccccc4C(c4ccccc42)C2C(=O)N(c4ccc(OC)cc4)C(=O)C23)cc1 (centres undefined) returned Autophagy HCS inactive, WT yeast gro inh 21, L major viab 89* and Insulin prom inh 22.
c1ccc(-c2ccccc2OCCCN2CCCC2)cc1 was read as Autophagy HCS inactive, WT yeast gro inh 6, Ins promoter up 0.85, L major viab 48 and Insulin prom inh -67.
`COc1ccc2c(C)cc(N3CCN(c4ccc(F)cc4)CC3)nc2c1` gave Autophagy HCS inactive, WT yeast gro inh 62, Ins promoter up -2, L major viab 87* and Insulin prom inh 20.
CN(C)c1ccc(/C=N/NC(=O)c2ccccc2)cc1 was read as Autophagy HCS inactive, WT yeast gro inh 7, Ins promoter up -0.21, L major viab -1 and Insulin prom inh -10.
CCCCCc1cc(=O)[nH]c(=S)[nH]1 was read as Ins promoter up 0.11.
CC1CC(C)CN(C(=O)Cc2c(C(=O)O)[nH]c3ccc(Cl)cc23)C1 (centres undefined) was read as Autophagy HCS inactive, WT yeast gro inh -4, L major viab -5 and Insulin prom inh -80.
For COc1ccc(NC(=O)c2c(NC(=O)CNCC(C)C)sc3c2CCC3)c(OC)c1 the results were Autophagy HCS inactive, WT yeast gro inh -1, Ins promoter up -0.34 and L major viab 7.
CN(/N=C/c1ccc(C(C)(C)C)cc1)C1=NCCN1 was read as Autophagy HCS inactive, WT yeast gro inh 5, Ins promoter up 1.8, L major viab 56* and Insulin prom inh -178.
Screening O=c1cc2oc3cc(O)c(O)cc3c(-c3ccccc3O)c-2cc1O returned Ins promoter up 15*.
For COc1ccc(C)cc1-n1c(=O)c2ccccc2c2ccccc2c1=O the results were Autophagy HCS inactive, WT yeast gro inh 0, Ins promoter up 1.3, L major viab -3 and Insulin prom inh -122.
For c1ccc2[nH]c(-c3ccnc4ccccc34)nc2c1 the results were Autophagy HCS inactive, WT yeast gro inh 11, Ins promoter up 0.24, L major viab -6 and Insulin prom inh 86*!.
For O=C(/C=C/c1ccc2c(c1)OCO2)Nc1cc(S(=O)(=O)N2CCOCC2)ccc1N1CCOCC1 the results were Autophagy HCS inactive, WT yeast gro inh -34, Ins promoter up -0.04, L major viab 64* and Insulin prom inh 17.
`O=C(Nc1ccc(-n2cccc2)cc1)C1CC1` gave Autophagy HCS inactive, WT yeast gro inh -9, Ins promoter up 0.09, L major viab 2 and Insulin prom inh 0.
`c1ccc(-c2c(-c3ccccc3)n(Cc3ccco3)c3ncnc(NCCCn4ccnc4)c23)cc1` gave Autophagy HCS inactive, WT yeast gro inh 73*, L major viab 100* and Insulin prom inh -33.
`CC1CCN(C(=O)CCc2ccc(Oc3cc([N+](=O)[O-])cc([N+](=O)[O-])c3)cc2)CC1` gave Autophagy HCS inactive, WT yeast gro inh 65*, Ins promoter up 0.24, L major viab 99* and Insulin prom inh -57.
Screening C=CCOc1ccccc1CN1CCC(CO)(CCOc2ccccc2)CC1 returned Autophagy HCS inactive, WT yeast gro inh 16, Ins promoter up -0.17 and L major viab 22.
COc1ccc(Cn2c(N)c(C#N)c3nc4ccccc4nc32)cc1OC was read as Autophagy HCS inactive, WT yeast gro inh -6, Ins promoter up -0.65, L major viab 18 and Insulin prom inh -39.
Screening COc1ccccc1/C=C/C(=O)Oc1cccc2cccnc12 returned Autophagy HCS inactive, WT yeast gro inh 8, Ins promoter up 0.15, L major viab 99* and Insulin prom inh -118.
For CCOc1cc(CNCCc2ccc(S(N)(=O)=O)cc2)ccc1OCc1ccccc1 the results were Autophagy HCS inactive, WT yeast gro inh -11, Ins promoter up -2.2 and L major viab 100*.
Screening COc1ccc(C(=O)C2CCCN(Cc3c(C)[nH]c4ccccc34)C2)c(OC)c1 (centres undefined) returned Autophagy HCS inactive, WT yeast gro inh -2, Ins promoter up -0.38 and L major viab 97*.
